Compound activity deposited in PubChem by several laboratories.
tim10-1 inh = inhibits growth of tim10-1 mutant yeast; 330,000 tested, 2.2% active; inhibition, % at 20 µM; S. cerevisiae tim10-1 ts strain growth, BacTiter-Glo, 24 h;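 active means inhibition of at least 40%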;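 further: mutant grown at 25 °C; 0% = DMSO wells with yeast and 100% = wells holding no yeast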
TIM10 inh = growth inhibitors of TIM10 yeast strain. S. cerevisiae TIM10 strain growth, BacTiter-Glo luminescence, 24 h. inhibition, % at 10 µM. 330,000 tested, 1.4% active. AID 463195;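 active means inhibition of 40% or more at the single tested concentration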;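 further: wild-type TIM10 isogenic control strain grown at permissive 25 °C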
NLRP3 yeast inh = inhibitors of NALP3 inflammasome in yeast; Yeast reconstituted NLRP3/ASC/caspase-1, beta-gal luminescence, 24 h; inhibition, % at 10 µM; 330,000 tested, 0.39% active;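 active means inhibition of 50% or more; inactive means inhibition below 50%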;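 further: plate controls were induced DMSO wells for no effect and uninduced yeast grown without galactose for full effect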
NALP1 inh = inhibitors of NALP1 inflammasome in yeast; S. cerevisiae NALP1/ASC/caspase-1 growth, X-gal OD620, 72 h; 280,000 tested, 0.61% active; inhibition, % at 10 µM; in the data active means inhibition mostly above about 24%, no sharp cut-off; inactive means mostly below about 32%
PfHsp90 yeast 2 = growth inhibition of yeast expressing Plasmodium Hsp90 | S. cerevisiae expressing PfHsp90, BacTiter-Glo ATP, 48 h; yeast lacking PDR1 and PDR3 efflux regulators | inhibition, % at 9.4 µM | 310,000 tested, 0.32% active;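 active means every replicate shows inhibition above about 80%, whatever the replicate mean, limit read from the data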;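 further: 0% = DMSO neutral controls and 100% = 20 µM radicicol positive controls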
tim23-1 inh = inhibits growth of tim23-1 mutant yeast | AID 463212 | S. cerevisiae tim23-1 growth, BacTiter-Glo luminescence, 24 h | inhibition, % at 20 µM | 330,000 tested, 1.3% active;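 active means growth inhibition of the mutant yeast at or above 50%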;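 further: temperature-sensitive mutant grown at 25 °C; plate controls were DMSO-treated mutant yeast for no effect and medium wells lacking yeast for full effect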
tim10-1 confirm = tim10-1 yeast growth inhibition, confirmed | AID 463213 | shares compounds with tim10-1 inh | S. cerevisiae tim10-1 ts strain growth, BacTiter-Glo, 24 h | 7,400 tested, 56% active | inhibition, % at 20 µM;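 active means inhibition of yeast growth at or above a set limit in either of two repeat tests at 20 µM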;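 further: tim10-1 mutant grown at permissive 25 °C to find synthetic lethal compounds; 0% = DMSO yeast wells and 100% = medium wells without yeast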
TIM10 conf = confirmation of TIM10 yeast growth inhibitors | inhibition, % at 10 µM | shares compounds with TIM10 inh | S. cerevisiae tim10 strain growth, BacTiter-Glo luminescence, 24 h | 4,600 tested, 63% active;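 active means inhibition of yeast growth at or above a set limit in either of two replicates at 10 µM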;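 further: this counterscreen used the strain with wild-type TIM10; 0% = yeast with DMSO and 100% = medium wells lacking yeast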
tim23-1 confirm = tim23-1 yeast growth inhibition, confirmed; shares compounds with tim23-1 inh; S. cerevisiae tim23-1 growth, BacTiter-Glo luminescence, 24 h; 4,400 tested, 83% active; inhibition, % at 20 µM;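 active means inhibition above about 39% in either of two replicate wells at 20 µM, limit read from the data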;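 further: temperature-sensitive tim23-1 mutant grown at 25 °C; 0% = DMSO wells with yeast and 100% = medium wells without yeast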
The depositor's hits bear a star; · = no result given. The list is not random: actives were taken first. Their share in the collection is about 4.2%.

SMILES | tim10-1 inh | TIM10 inh | NLRP3 yeast inh | NALP1 inh | PfHsp90 yeast 2 | tim23-1 inh | tim10-1 confirm | TIM10 conf | tim23-1 confirm
COc1ccc(NC(=O)c2ccc(-c3nn(C)c(=O)c4ccccc34)cc2)cc1C(N)=O | 12.6 | 3.9 | -4.1 | · | 3.0 | -2.3 | · | · | ·
CC1CC(C)CN(C(=O)c2ccc(-c3ccc([N+](=O)[O-])cc3)o2)C1 (stereo not given) | 68.8* | 56.2* | 12.8 | · | 9.1 | 63.0* | 19.2 | 58.4* | 45.6*
COc1ccc(CN2C(=O)[C@H]3Cc4c([nH]c5ccccc45)C(C)(C)N3C2=O)cc1 | 48.5* | 41.3* | 6.9 | · | -13.7 | 51.5* | 39.3* | 36.5* | 46.9*
O=C1c2ccccc2C(Nc2ccc(Cl)cn2)N1Cc1ccccc1 (stereo not given) | 43.9* | 42.2* | 18.5 | 54.7 | -29.8 | 55.6* | 28.7 | 45.9* | 54.0*
COc1cccc(CNC(=O)COC(=O)c2cc([N+](=O)[O-])ccc2N2CCCC2)c1 | 23.3 | -2.3 | 13.7 | · | 14.4 | 24.4 | · | · | ·
CC(=O)Oc1c(-c2ccc(Br)o2)oc2ccccc2c1=O | 53.2* | 73.0* | 34.1 | -8.1 | -27.4 | 64.9* | 59.7* | 77.7* | 86.0*
Cc1ccc(S(=O)(=O)N(Cc2ccccc2)c2ccccc2C(=O)NCc2ccco2)cc1 | 40.7* | 12.0 | 4.0 | 17.7 | · | 37.7 | 19.5 | · | ·
Cc1nc(SCC(=O)NCc2ccc3c(c2)OCO3)nc(C)c1C | 10.0 | 7.5 | 7.0 | · | -14.4 | 16.6 | · | · | ·
COc1ccc(CN(C)Cc2c(O)ccc3cc(Br)ccc23)cc1OC | 10.8 | 21.5 | 9.0 | 14.1 | 10.9 | 21.7 | · | · | ·
O=C1CCCN1CCCNc1ccc2nnc(CCC(=O)N3CCN(c4ccccc4)CC3)n2n1 | 0.6 | -3.7 | -0.4 | -17.1 | -40.9 | -10.4 | · | · | ·
Cc1cccc(N=Nc2c(N)n[nH]c2-c2ccc(Cl)cc2)c1 | 51.6* | 56.0* | 20.9 | 14.3 | -54.5 | 7.8 | 26.2 | 12.8 | ·
CC(C)N1C2OC(C3OC4C(O3)N(C(C)C)S(=O)(=O)N4C(C)C)OC2N(C(C)C)S1(=O)=O (stereo not given) | 60.4* | 89.4* | 1.3 | -2.6 | · | 54.8* | 71.2* | 87.7* | 29.0
O=C(c1ccc2c(c1)OCCO2)C1CCN(S(=O)(=O)c2ccccc2F)CC1 | 50.3* | 42.3* | 23.4 | 5.3 | -31.4 | 52.8* | 42.8* | 29.8 | 48.5*
COc1ccc(S(=O)(=O)N2CCC(C(=O)c3ccc4c(c3)OCCO4)CC2)cc1 | 55.0* | 59.7* | 41.5 | -3.6 | 1.1 | 59.1* | 55.0* | 55.1* | 55.0*
N/N=C1\CCCc2c1[nH]c1ccc([N+](=O)[O-])cc21 | 18.4 | 9.9 | -1.2 | -2.6 | · | -10.7 | · | · | ·
COc1ccc(-c2oc3ccccc3c(=O)c2OCC(=O)O)cc1 | -0.9 | -6.1 | 16.1 | -22.8 | -11.7 | 12.9 | · | · | ·
CCCc1[nH]nc2c1C(c1cn[nH]c1-c1ccc(F)cc1)C(C#N)=C(N)O2 (stereo not given) | 43.8* | 40.8* | -11.0 | 2.1 | -12.0 | 44.1 | 47.7* | 33.8* | ·
CCC(C)c1ccc(NC(=S)NCc2cccs2)cc1 (stereo not given) | 55.7* | 53.5* | 22.0 | 16.5 | · | 53.0* | 54.8* | 44.5* | 54.8*
CCCCCCC(=O)N(O)C1CC(=O)N(Cc2ccccc2)C1=O (stereo not given) | 44.9* | 42.6* | 13.4 | 47.0* | -16.0 | 23.9 | 40.7* | 26.6 | ·
OCCC1CN(Cc2ccon2)CCN1Cc1ccccc1 (stereo not given) | 20.2 | 15.2 | 15.6 | 20.2 | 0.0 | 10.9 | · | · | ·
O=[N+]([O-])/C=C/c1cn(Cc2ccc(F)cc2)c2ccccc12 | 72.5* | 69.3* | -1.3 | 5.6 | · | 65.5* | 66.0* | 73.9* | 71.3*
COC(=O)Cc1ccc(NC(=S)NCc2ccccc2OC)cc1 | 20.2 | 11.2 | 18.3 | -8.6 | 8.9 | -7.0 | · | · | ·
